# From PubChem BioAssay
# Activity calls are given as the source filed them. Unless noted, the rule behind the calls is not given here.
# Legend:
# [1] = tested on: XIP peptide (Xip251-270) binding; assay: small-molecule binders of XIP peptide, primary screen, biochemical, small-molecule microarray, fluorescence 635/667 nm, 0.1 µg/mL protein (AID 1182); details: fluorescent protein binding, 635 nm, higher = more signal, called active from +8 up or from −8 down
# XIP peptide (Xip251-270) = assay: small-molecule binders of XIP peptide, primary screen, biochemical, small-molecule microarray, fluorescence 635/667 nm, 0.5 µg/mL protein (AID 1183); details: small-molecule microarray binding, fluorescence 635 nm; higher = more signal
# [2] = Plasmodium falciparum growth inhibition, primary screen, strain 3D7, DAPI fluorescence, 100 nL (AID 1184);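 note: parasites grown inside human red blood cells in medium with human serum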; details: P. falciparum 3D7 growth, 3 d, higher = more signal
# [3] = target: Homeobox protein Hox-A13 (Mus musculus) (UniProt Q62424); assay: inhibitors of HoxA13-DNA binding, primary screen, biochemical, fluorescence polarization, labeled oligonucleotide (AID 1185); details: 15 min, higher = more signal, called active from +8 up or from −8 down
# [4] = inhibitors of hydroxyurea-induced Chk1 phosphorylation, primary screen, imaging, HeLa, phospho-Chk1 antibody, percent positive cells (AID 1186); details: hydroxyurea-induced phospho-Chk1 immunofluorescence imaging, higher = more signal
# [5] = inhibitors of hydroxyurea-induced Chk1 phosphorylation, primary screen, imaging, HeLa, phospho-Chk1 nuclear intensity (AID 1187); details: hydroxyurea-induced phospho-Chk1 immunofluorescence imaging, higher = more signal
# Homeobox protein Hox-A13 (Mus musculus), sequence (Q62424 whole entry, looked up): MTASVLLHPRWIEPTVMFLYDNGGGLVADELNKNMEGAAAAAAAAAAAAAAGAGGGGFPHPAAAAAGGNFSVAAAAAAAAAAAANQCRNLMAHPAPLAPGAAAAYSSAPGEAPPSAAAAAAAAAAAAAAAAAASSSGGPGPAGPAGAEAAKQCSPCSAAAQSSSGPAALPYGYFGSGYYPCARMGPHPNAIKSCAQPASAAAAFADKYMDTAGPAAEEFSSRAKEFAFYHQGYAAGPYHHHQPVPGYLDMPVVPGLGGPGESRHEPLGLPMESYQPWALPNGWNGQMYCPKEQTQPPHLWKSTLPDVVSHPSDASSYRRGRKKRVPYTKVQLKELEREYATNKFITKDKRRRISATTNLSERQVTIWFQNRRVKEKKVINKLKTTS
SMILES,composite z-score [1],composite z-score (XIP peptide (Xip251-270)),z-score [2],z-score [3],z-score [4],z-score [5]
[N-]=[N+]=NCc1ccccc1C[C@]1(C(=O)NCc2ccccc2)COC(c2ccc(OCCCO)cc2)=N1,0.395 (inactive),0.689,-2.45,-6.24 (inactive),-0.403 (inactive),-0.737 (inactive)
C=CCNC(=O)[C@@H]1[C@H]2C(=O)O[C@H](c3ccccc3)[C@H](c3ccccc3)N2[C@H](c2ccccc2OCCO)[C@@]12C(=O)N(C(=O)OCCOC)c1ccc(C#CCC(C(=O)OC)C(=O)OC)cc12,2.28 (inactive),0.878,-2.14,-0.757 (inactive),0.071 (inactive),0.361 (inactive)
CCCNC(=O)[C@@]1(C)c2ccccc2C(=O)N(Cc2ccc(OC(F)(F)F)cc2)[C@H]1c1ccc(CO)cc1,0.689 (inactive),0.794,-0.775,-3.32 (inactive),-0.374 (inactive),-0.473 (inactive)
CCCNC(=O)[C@@]1(C)c2ccccc2C(=O)N(Cc2cc(F)cc(C(F)(F)F)c2)[C@H]1c1ccc(CO)cc1,1.33 (inactive),0.718,-0.8,-3.51 (inactive),0.309 (inactive),0.226 (inactive)
O=C1C[C@@](C(=O)O)(c2ccc([N+](=O)[O-])cc2)[C@@H](c2ccc(CO)cc2I)N1CC12CC3CC(CC(C3)C1)C2,0.862 (inactive),0.771,-1.92,-5.13 (inactive),0.288 (inactive),0.285 (inactive)
C=C(CCCC)C(=O)CC[C@H](OC(C)=O)c1ccc(CO)o1,0.35 (inactive),0.0921,-1.82,-3.62 (inactive),-0.059 (inactive),-0.222 (inactive)
C=CCC(OC(C)=O)[C@@H]1[C@@H](N(Cc2ccc(-c3cccc(C(F)(F)F)c3)o2)C(=O)c2ccc(C)cc2)c2cc(OCCCO)ccc2N1C(=O)c1ccc2ccccc2n1 (stereo partly specified),-0.0348 (inactive),-0.789,-0.537,-0.918 (inactive),-0.51 (inactive),-0.703 (inactive)
C=CCN1C(=O)[C@]2(COC(c3ccc(OCCCO)cc3)=N2)Cc2ccccc21,2.53 (inactive),0.797,-2.19,-4.31 (inactive),-0.455 (inactive),-0.398 (inactive)
O=C1OCCC/C=C\[C@H]2OC34C=CCN(CCN5CCOCC5)C(=O)[C@H]3N(CCO)C(=O)[C@@H]4C12 (stereo partly specified),0.489 (inactive),-0.979,-1.22,-5.83 (inactive),-0.225 (inactive),0.264 (inactive)
COc1ccc([Si](C)(C)[C@H]2[C@H](CC(=O)N3CCC[C@H]3CO)O[C@@]3(C(=O)N(Cc4cccc(N5CCC5=O)c4)c4ccccc43)[C@@H]2C)cc1,0.185 (inactive),0.543,-2.04,-3.58 (inactive),0.307 (inactive),0.429 (inactive)
C[n+]1ccc2ccc(O)cc2c1,1.35 (inactive),0.612,-0.901,-8.11 (active),0.124 (inactive),0.282 (inactive)
[N-]=[N+]=NCc1ccccc1[C@@H]1OC(c2ccc(OCCCO)cc2)=N[C@]1(Cc1ccccc1)C(=O)O,0.078 (inactive),0.859,0.615,-4.89 (inactive),0.412 (inactive),0.595 (inactive)
NC(=O)NCC#Cc1ccc2c(c1)[C@]1(C(=O)N2)[C@H](c2ccc(O)cc2)N2[C@H](c3ccccc3)[C@H](c3ccccc3)OC(=O)[C@H]2[C@@H]1C(=O)N1CCN(c2ncccn2)CC1,0.17 (inactive),0.466,-0.136,-1.61 (inactive),0.477 (inactive),1.04 (inactive)
CCCCCCC#C[Si](O[C@H](c1ccccc1)c1cn([C@H](C)c2ccccc2)nn1)(C(C)C)C(C)C,-0.131 (inactive),-0.012,0.308,0.337 (inactive),-0.341 (inactive),-0.487 (inactive)
CCOC(=O)N1C(c2ccc(OCCCO)cc2)=NC(C(=O)OC)N1C(=O)OCC (stereo unspecified),1.43 (inactive),0.735,-1.28,-4.45 (inactive),-0.231 (inactive),-0.116 (inactive)
CC[C@@H]1C=C(C(=O)O)[C@H](c2ccc(C(C)C)cc2)N1S(=O)(=O)c1ccc(C)cc1,0.719 (inactive),0.924,-0.646,-5.17 (inactive),0.122 (inactive),-0.118 (inactive)
O=C(N1CCCCC1)[C@]1(CCS(=O)(=O)c2ccccc2)N=C(c2ccc(OCCCO)cc2)O[C@@H]1c1ccccc1,1.29 (inactive),0.75,-2.79,-5.68 (inactive),-0.599 (inactive),-1 (inactive)
C=CC[C@]1(C(=O)O)N=C(c2ccc(OCCCO)cc2)O[C@H]1c1ccccc1CN=[N+]=[N-],1 (inactive),-0.76,0.797,-5.35 (inactive),0.341 (inactive),-0.0268 (inactive)
C=CCN1Cc2ccccc2C[C@]2(N=C(c3ccc(OCCCO)cc3)O[C@@H]2c2ccccc2)C1=O,1.27 (inactive),0.824,-2.31,-3.62 (inactive),-0.802 (inactive),-0.978 (inactive)
C=C(/C(=C/C[C@@H](OC(C)=O)c1ccc(CO)o1)c1cnc2ccccc2c1)C(C)C,0.64 (inactive),0.764,-1.43,-5.54 (inactive),-0.0375 (inactive),0.0518 (inactive)
COC(=O)[C@@]1(Cc2ccc(OC)cc2)[C@H]2c3cc(C(=O)N4CCCC4)n(CCc4ccccn4)c3C[C@H]2CN1C(=O)c1ccccc1,0.679 (inactive),0.864,-1.77,-5.3 (inactive),-0.235 (inactive),-0.224 (inactive)
CCOC1=C2C(c3ccc(C)cc3)N(S(=O)(=O)c3ccc(C)cc3)CC2n2c(=O)n(-c3ccccc3)c(=O)n2C1 (stereo unspecified),0.346 (inactive),0.846,-0.102,-0.865 (inactive),-0.562 (inactive),0.0267 (inactive)
O=C1C2C=CC(C(O)c3cccc4ccccc34)N(n3cnnc3)C2C(=O)N1Cc1ccccc1 (stereo unspecified),-0.0195 (inactive),-0.633,-0.206,-1.86 (inactive),0.993 (inactive),-0.055 (inactive)
CN(C)CCCCNC(=O)[C@@H]1C[C@@H]2C(=O)N[C@@H](CCCCN)C(=O)N2[C@@H]1c1cccc(OCCO)c1,0.388 (inactive),0.566,-0.114,-3.47 (inactive),-0.833 (inactive),-0.838 (inactive)
C[N+](C)(C)CCCCNC(=O)[C@H]1C[C@H]2C(=O)N3CCC[C@H]3C(=O)N2[C@H]1c1ccc(O)cc1,1.36 (inactive),0.806,-0.0706,-0.675 (inactive),0.0919 (inactive),-0.206 (inactive)
COC(=O)[C@@]1(Cc2ccc(OC)cc2)[C@H]2c3cc(C(=O)N(C)C)n(Cc4ccc(OC)c(OC)c4)c3C[C@H]2CN1C(=O)c1ccccc1,0.811 (inactive),0.696,-1.47,-4.3 (inactive),-0.225 (inactive),0.305 (inactive)
